A word on the inhibition: it is the drop in the measured response relative to a control, in per cent.

The structures appear in SMILES notation. The list shows a part of the results. A number with no mark means an inactive call. Active and inactive are the calls of the source.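 Rule for the calls, unless noted: active = inhibition above the mean over all tested compounds plus 3 SD, which no compound reached; inactive = the rest.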

The test system of assay [1] is HIV-1 integrase (multimerization). The assay is described as follows: stimulation of HIV-1 integrase oligomerization – biochemical, TR-FRET, counter-screen for LEDGF/p75 integration inhibitor project (AID 1053131; in the data active = activation above about 8.9%). Particulars: TR-FRET HIV-1 integrase multimerization, at 7.7 µM, active compounds read high. A general note: Time-resolved FRET reads energy transfer from a long-lived donor to a nearby acceptor.

Assay [2] can be described thus: compounds disturbing TR-FRET signal readout – biochemical, HIV-1 IN multimerization, artefact control for LEDGF/p75-dependent integration inhibitor project, confirmation (AID 1053135).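 Note: 0% = integrase with antibodies and DMSO and 100% = antibodies without integrase.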 Particulars: TR-FRET optical interference counterscreen, at 7.7 µM, active compounds read high.
Assay [3] has as its system HIV-1 integrase / human LEDGF/p75 complex. The assay is described as follows: blockers of LEDGF/p75-dependent integrase activity – biochemical, TR-FRET, confirmation (AID 1053136; in the data active = inhibition above about 14%). The settings on record: TR-FRET LEDGF/p75-dependent HIV-1 integration, at 3.7 µM, active compounds read high.

For the molecule `COCCn1nnnc1C(c1cc2ccc(OC)cc2[nH]c1=O)N1CCc2ccccc2C1` (stereo unspecified), the activation in assay [1] is 0.07%. The inhibition was -0.28% in assay [2] and 0.92% in assay [3].
`O=C(COC(=O)CCC(=O)c1cccs1)NCc1ccco1`: in assay [1], the activation is 11.5% (active). The inhibition in assay [2] was -58.1%; in assay [3], 19.2% (active).
For `COc1ccc(Cn2cc(CN3CCS(=O)(=O)N(Cc4ccc(-c5cccc(Cl)c5)cc4)C(C)C3=O)nn2)cc1` (stereo unspecified), in that order: -2.68%, 13.6% and -1.87%.
For `CCn1nc(C)c(CN2CCN(Cc3ccc(OC)c(C)c3C)C(CCO)C2)c1C` (stereo unspecified), in that order: -0.07%, 0.39% and -3.09%.
For `COc1cc(-c2nnc(NC(=O)CS(=O)(=O)c3ccc(Cl)cc3)o2)cc(OC)c1OC`, in that order: 0.46%, -2.3% and 4.63%.
Regarding `Oc1c(CN2CCOCC2)ccc(CN2CCOCC2)c1O`, the activation in assay [1] was -0.48%. In addition, the values for the inhibition in assay [2] and in assay [3] were 1.64% and 15.7% (active), respectively.
For `Cc1cc(C(=O)NN=C/C=C/c2ccco2)n[nH]1`, in that order: 10.3% (active), -36.8% and 6.81%.
For `CC1(C(=O)NS(=O)(=O)c2ccccc2)CCN1C(=O)Cc1ccc(-c2ccccc2)cc1` (stereo unspecified), in that order: -0.39%, 2.02% and 1.27%.
For `O=C(O)CCC(=O)Nc1ccc(N2CCOCC2)cc1`, in that order: 0.12%, -0.6% and 1.39%.
For `COC(=O)C1=C(C)N(C)C(=O)NC1c1ccc([N+](=O)[O-])o1` (stereo unspecified), the activation in assay [1] was 0.76%. Moreover, the inhibition in assay [2] was -3.75%; in assay [3], 0.3%.
For `CCc1cc2c(SCC(=O)Nc3ncc(Cl)c(C)c3Cl)ncnc2s1`, in that order: -0.15%, 0.78% and 0.88%.
For `C=CCn1c2ccccc2c2nnc(SCc3[nH]c(=O)[nH]c3C(=O)CCCCC(=O)OCC)nc21`, in that order: -0.48%, 2.45% and 24% (active).
For `Cc1cc(=O)oc2c3c(cc(OCC(=O)N[C@H](C(=O)O)c4ccccc4)c12)OC(C)(C)CC3`, in that order: -0.04%, 0.3% and -1.12%.
As for `CN(CC(=O)Nc1ccc(S(=O)(=O)N2CCCC2)cc1)Cc1ccc(Cl)c(Cl)c1`, the activation in assay [1] was 3.77%. The inhibition was -13.1% in assay [2] and 5.4% in assay [3].
For `Cn1c(SCc2nc3ccccc3s2)nnc1-c1ccc2c(c1)OCO2`, in that order: 0.47%, -2.33% and -2.11%.
Take `CN(C)c1ccc(C(CC(=O)O)C(=O)O)cc1` (stereo unspecified): in assay [1], the activation is 3.35%. Further, the inhibition was -16.9% in assay [2] and 0.73% in assay [3].
For `Cc1ccc(/C=C/C(=O)Nc2ccc([N+](=O)[O-])c(NC(=O)/C=C/c3ccc(C)o3)c2)o1`, in that order: 14.2% (active), -71.7% and 41.9% (active).
For `Clc1cc(NC2CCCCC2)ncn1`, in that order: -0.3%, 1.2% and -4.64%.
For `Cc1ccc(C(=O)N/C(=C/c2cccs2)C(=O)N2CCCCC2)cc1`, in that order: -0.16%, 0.87% and 0.33%.
As to `COc1cc(/C=C2\CCCc3c2nc2ccccc2c3C(=O)O)cc(Cl)c1O`, the activation in assay [1] is -1.15%. The inhibition was 5.85% in assay [2] and -2.25% in assay [3].
For `CCc1cc2cc(OC)ccc2nc1SCC(=O)Nc1cc(OC)c(OC)cc1C(=O)O`, in that order: -3.01%, 15.3% and 5.77%.
As for `COc1c(O)cc2oc(-c3ccc(O)c(O)c3)cc(=O)c2c1O`, the activation in assay [1] is 16.2% (active). Moreover, the inhibition was -81.9% in assay [2] and 89.6% (active) in assay [3].
For `CSc1nc(N)c(C#N)c(-c2ccccc2Cl)c1C#N`, the activation in assay [1] is -0.67%. Moreover, the figures for the inhibition in assay [2] and in assay [3] were 3.41% and 0.36%, respectively.
As to `O=C(c1cccc(C(F)(F)F)c1)N1CC[C@H]2[C@H](CCCN2Cc2cc(F)cc(F)c2)C1`, the activation in assay [1] was 0.05%. Further, the inhibition in assay [2] was -0.14%; in assay [3], -8.63%.
For `COc1ccc(C(=O)/C=C/c2ccc(-c3ccccc3)cc2)cc1CSCC(=O)O`, in that order: -1.35%, 6.82% and 21.8% (active).
For `C=CCN1C(=O)C(O)(CC(=O)c2ccccn2)c2ccccc21` (stereo unspecified), in that order: 0.97%, -4.84% and 0.38%.
For `Cc1ccc(-c2nn(-c3ccccc3)cc2/C=C2\SC(=S)N(CCCCCC(=O)O)C2=O)o1`, in that order: 97.9% (active), -492% and 41.5% (active).

For the origin of these results see PubChem BioAssay.
